Measurements: PubChem BioAssay
The source made the active and inactive calls.

Experiments:
Albumin (Bos taurus) = Albumin (Bos taurus) (UniProt P02769); experiment: compounds binding labelled BSA control protein – biochemical, small-molecule microarray, Alexa647 label, 635/667 nm fluorescence, artefact control for SMM control protein annotation, profiling panel (AID 1118); details: BSA-A647 binding, fluorescence 635 nm, higher = more signal;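 also: score merges 667 nm emission intensity and signal-to-noise per printed compound spot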
[1] = probe aXIP binding to arrayed compounds – biochemical, NeuroSMM set, 635/667 nm fluorescence, primary screen (AID 1119); details: small-molecule microarray, higher = more signal, called active from +8 up or from −8 down;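 also: probe is the protein aXip251-270 applied at 1 µg/mL to compound-printed slides; binding of probe to printed compounds measured as 667 nm fluorescence plus signal to noise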
[2] = probe aNOTCH3 binding on compound microarray – biochemical, small-molecule microarray, 635/667 nm fluorescence, primary screen (AID 1120); details: higher = more signal;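 also: probe is a biotin-tagged antibody raised against NOTCH3 rather than NOTCH3 protein; score merges spot fluorescence near 667 nm with spot signal to noise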
[3] = probe aNOTCH2 binding on compound microarray – biochemical, small-molecule microarray, 635/667 nm fluorescence, primary screen (AID 1121); details: higher = more signal;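 also: score merges feature fluorescence read at 667 nm with its signal to noise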
[4] = target: Carbonic anhydrase 2 (Homo sapiens) (UniProt P00918); experiment: compounds binding carbonic anhydrase 2 – biochemical, small-molecule microarray, Alexa647-labelled CAII, profiling panel (AID 1122); details: CAII-A647 binding fluorescence, higher = more signal
[5] = COS7 lysate on small-molecule microarray, probe aHis, 635 nm (AID 1123); details: COS7 cell lysate, fluorescence, higher = more signal;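 also: z-score combines 667nm fluorescence intensity with signal-to-noise per printed compound spot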
[6] = probe aLAP1 signal on lysate-treated microarray – cell lysate, small-molecule microarray, COS7 lysate, primary screen (AID 1124); details: probe aLAP1, fluorescence, higher = more signal;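 also: lysate comes from COS7 cells expressing LAP1 and is applied at 0.3 µg/mL; score merges spot fluorescence near 667 nm with signal-to-noise over triplicate slides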
Sam68 (KHDRBS1) = experiment: compounds binding KHDRBS1 protein – biochemical, small-molecule microarray, 635 nm fluorescence, primary screen (AID 1125); details: higher = more signal;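 also: score merges 667 nm channel intensity with signal to noise over triplicate slides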
[7] = tested on: Chordin-like protein 2 (CHRDL2); experiment: compounds binding chordin-like 2 – biochemical, small-molecule microarray, 635 nm fluorescence, primary screen (AID 1126); details: fluorescence 635 nm, higher = more signal;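 also: printed compound slides probed with Chrdl2 protein at 4 µg/mL for 1 h at 4 C; score merges 667 nm emission intensity with signal to noise over three replicate slides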
[8] = target: Concanavalin-A (Canavalia ensiformis) (UniProt P02866); experiment: compounds binding concanavalin A lectin – biochemical, small-molecule microarray, Alexa647 label, 635 nm, artefact control for SMM control protein annotation, primary screen (AID 1127); details: ConA-A647 binding fluorescence, higher = more signal;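 also: z combines 667 nm emission intensity with signal-to-noise across three replicate slides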
[9] = compounds binding Alexa647 anti-His antibody – biochemical, small-molecule microarray, 635 nm fluorescence, artefact control for SMM control protein annotation, primary screen (AID 1128); details: higher = more signal;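 also: score merges feature fluorescence with signal-to-noise for each printed compound spot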
[10] = tested on: Human papillomavirus type 1a E7 protein (residues 1-88); experiment: HPV1a E7 small-molecule binders, primary screen, biochemical, small-molecule microarray, residues 1-88, 635 nm (AID 1129); details: small-molecule microarray binding, fluorescence 635 nm; higher = more signal
[11] = target: Focal adhesion kinase 1 (Homo sapiens) (UniProt Q05397); experiment: PTK2 protein binding on printed compound slides – biochemical, small-molecule microarray, 635/667 nm fluorescence, BSA, DTT, primary screen (AID 1130); details: 635 nm fluorescence, higher = more signal;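 also: composite of spot emission at 667 nm and signal to noise over triplicate slides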
[12] = tested on: Fibrinogen (Alexa647-labelled); experiment: Alexa647-fibrinogen binding to printed small molecules – biochemical, small-molecule microarray, 635/667 nm fluorescence, artefact control for SMM control-protein annotation, profiling panel (AID 1131); details: fibrinogen-A647 binding fluorescence, higher = more signal;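 also: z-score merges 667 nm fluorescence with per-spot signal-to-noise over triplicate slides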
[13] = target: Follistatin (Homo sapiens) (UniProt P19883); experiment: FST protein binding to printed compounds – biochemical, small-molecule microarray, 635/667 nm fluorescence, primary screen (AID 1132); details: 635 nm fluorescence, higher = more signal
[14] = target: Fibroblast growth factor 2 (Homo sapiens) (UniProt P09038); experiment: basic fibroblast growth factor binding to printed compounds – biochemical, small-molecule microarray, 635/667 nm fluorescence, primary screen (AID 1133); details: FGF2, fluorescence 635/667, higher = more signal
[15] = JC-1 mitochondrial potential readout, lung cancer cells – cell-based, A549, JC-1 fluorescence, basal, 24 h, 100 nL, profiling panel (AID 1138); details: higher = more signal;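 also: A549 lung adenocarcinoma cells under basal conditions with no added stimulus; test concentration not given here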
Lefty1 = Lefty1 protein binding to printed compounds – biochemical, small-molecule microarray, 635/667 nm fluorescence, primary screen (AID 1139); details: fluorescence 635/667, higher = more signal
[16] = tested on: wheat germ agglutinin (Triticum aestivum), Alexa647-labelled; experiment: Alexa647-WGA lectin binding to printed small molecules – biochemical, small-molecule microarray, 635/667 nm fluorescence, artefact control for SMM control-protein annotation, profiling panel (AID 1140); details: WGA-A647 binding, 635 nm fluorescence, higher = more signal;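 also: score merges 667 nm feature emission with signal to noise over triplicate slides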
[17] = target: Luciferin 4-monooxygenase (Photinus pyralis) (UniProt P08659); experiment: inhibition of purified Photinus pyralis luciferase – biochemical, luminescence, purified enzyme, 2006 set, primary screen (AID 1141); details: purified firefly luciferase, SteadyGlo luminescence, 30 min; higher = more signal, called active from +8 up or from −8 down;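 also: cell-free assay with purified firefly luciferase at 100 ng per well in PBS; test concentration not given here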
Luciferin 4-monooxygenase (Photinus pyralis), sequence (P08659 whole entry, looked up): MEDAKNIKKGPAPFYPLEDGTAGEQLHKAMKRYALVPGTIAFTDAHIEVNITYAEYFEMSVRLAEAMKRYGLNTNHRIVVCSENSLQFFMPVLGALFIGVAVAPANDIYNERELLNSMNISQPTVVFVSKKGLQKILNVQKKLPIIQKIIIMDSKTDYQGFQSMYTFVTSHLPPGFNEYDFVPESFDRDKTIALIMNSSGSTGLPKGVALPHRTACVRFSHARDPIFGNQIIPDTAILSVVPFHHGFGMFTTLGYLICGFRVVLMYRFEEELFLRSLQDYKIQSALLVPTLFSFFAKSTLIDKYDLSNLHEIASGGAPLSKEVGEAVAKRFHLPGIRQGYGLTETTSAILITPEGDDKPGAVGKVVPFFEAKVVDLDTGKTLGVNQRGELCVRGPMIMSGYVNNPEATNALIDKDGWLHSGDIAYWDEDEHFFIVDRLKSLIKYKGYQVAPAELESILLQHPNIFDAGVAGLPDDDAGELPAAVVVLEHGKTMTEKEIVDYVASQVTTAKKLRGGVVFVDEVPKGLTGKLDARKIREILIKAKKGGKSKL

Focal adhesion kinase 1 (Homo sapiens), sequence (Q05397 whole entry, looked up): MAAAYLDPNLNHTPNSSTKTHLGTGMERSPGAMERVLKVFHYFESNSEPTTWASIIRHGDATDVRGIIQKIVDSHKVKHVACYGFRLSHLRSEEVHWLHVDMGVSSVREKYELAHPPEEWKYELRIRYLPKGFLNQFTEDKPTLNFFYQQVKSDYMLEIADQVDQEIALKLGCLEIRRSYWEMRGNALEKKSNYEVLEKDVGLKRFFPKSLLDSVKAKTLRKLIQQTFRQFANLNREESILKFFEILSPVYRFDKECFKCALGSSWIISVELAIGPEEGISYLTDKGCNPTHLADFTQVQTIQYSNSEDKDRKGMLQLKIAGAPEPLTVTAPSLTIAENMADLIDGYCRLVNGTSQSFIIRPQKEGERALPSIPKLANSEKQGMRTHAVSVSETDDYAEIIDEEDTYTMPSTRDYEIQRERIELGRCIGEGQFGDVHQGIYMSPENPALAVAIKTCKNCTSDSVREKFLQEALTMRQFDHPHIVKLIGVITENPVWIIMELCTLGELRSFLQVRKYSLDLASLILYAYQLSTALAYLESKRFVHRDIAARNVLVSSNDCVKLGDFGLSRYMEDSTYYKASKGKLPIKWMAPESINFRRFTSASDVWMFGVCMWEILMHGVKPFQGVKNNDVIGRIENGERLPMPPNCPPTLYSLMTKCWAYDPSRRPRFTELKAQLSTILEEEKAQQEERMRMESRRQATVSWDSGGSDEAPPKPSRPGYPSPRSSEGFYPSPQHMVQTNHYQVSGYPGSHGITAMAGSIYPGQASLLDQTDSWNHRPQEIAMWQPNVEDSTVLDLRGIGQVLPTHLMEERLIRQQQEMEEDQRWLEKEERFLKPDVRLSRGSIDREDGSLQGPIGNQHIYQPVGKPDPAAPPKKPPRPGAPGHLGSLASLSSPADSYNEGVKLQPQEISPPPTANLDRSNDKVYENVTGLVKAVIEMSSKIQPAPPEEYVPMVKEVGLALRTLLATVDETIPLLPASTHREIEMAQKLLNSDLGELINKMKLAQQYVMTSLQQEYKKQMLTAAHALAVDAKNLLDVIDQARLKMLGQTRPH
Fibroblast growth factor 2 (Homo sapiens), sequence (P09038 whole entry, looked up): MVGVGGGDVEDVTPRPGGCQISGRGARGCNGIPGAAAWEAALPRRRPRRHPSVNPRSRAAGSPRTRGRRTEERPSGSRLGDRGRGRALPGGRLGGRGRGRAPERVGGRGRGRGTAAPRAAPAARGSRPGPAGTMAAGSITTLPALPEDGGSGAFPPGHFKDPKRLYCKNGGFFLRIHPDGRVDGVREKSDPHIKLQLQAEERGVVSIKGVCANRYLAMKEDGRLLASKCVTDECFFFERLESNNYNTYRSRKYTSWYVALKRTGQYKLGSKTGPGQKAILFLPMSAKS
Albumin (Bos taurus), sequence (P02769 whole entry, looked up): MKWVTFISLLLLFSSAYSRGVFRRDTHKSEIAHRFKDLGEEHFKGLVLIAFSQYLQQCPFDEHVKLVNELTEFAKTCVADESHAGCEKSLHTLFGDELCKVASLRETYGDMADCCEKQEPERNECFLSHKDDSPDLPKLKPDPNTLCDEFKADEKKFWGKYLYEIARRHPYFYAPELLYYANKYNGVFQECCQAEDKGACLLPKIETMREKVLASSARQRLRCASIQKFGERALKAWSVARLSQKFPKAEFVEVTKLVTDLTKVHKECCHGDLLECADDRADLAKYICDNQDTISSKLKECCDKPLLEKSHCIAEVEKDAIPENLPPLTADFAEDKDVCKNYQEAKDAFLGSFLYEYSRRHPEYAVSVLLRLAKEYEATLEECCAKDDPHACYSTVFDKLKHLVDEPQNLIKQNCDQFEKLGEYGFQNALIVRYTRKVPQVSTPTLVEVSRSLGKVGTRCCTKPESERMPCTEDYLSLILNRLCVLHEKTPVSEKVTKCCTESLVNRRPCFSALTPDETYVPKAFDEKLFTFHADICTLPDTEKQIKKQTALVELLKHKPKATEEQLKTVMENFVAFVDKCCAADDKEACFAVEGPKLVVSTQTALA
Concanavalin-A (Canavalia ensiformis), sequence (P02866 whole entry, looked up): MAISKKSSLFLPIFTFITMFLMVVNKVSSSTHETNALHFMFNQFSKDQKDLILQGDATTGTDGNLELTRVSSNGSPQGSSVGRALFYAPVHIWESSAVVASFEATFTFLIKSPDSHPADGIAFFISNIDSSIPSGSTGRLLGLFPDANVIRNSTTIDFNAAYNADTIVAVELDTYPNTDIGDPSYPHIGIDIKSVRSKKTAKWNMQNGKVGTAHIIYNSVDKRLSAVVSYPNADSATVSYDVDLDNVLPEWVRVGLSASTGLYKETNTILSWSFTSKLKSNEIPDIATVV
Follistatin (Homo sapiens), sequence (P19883 whole entry, looked up): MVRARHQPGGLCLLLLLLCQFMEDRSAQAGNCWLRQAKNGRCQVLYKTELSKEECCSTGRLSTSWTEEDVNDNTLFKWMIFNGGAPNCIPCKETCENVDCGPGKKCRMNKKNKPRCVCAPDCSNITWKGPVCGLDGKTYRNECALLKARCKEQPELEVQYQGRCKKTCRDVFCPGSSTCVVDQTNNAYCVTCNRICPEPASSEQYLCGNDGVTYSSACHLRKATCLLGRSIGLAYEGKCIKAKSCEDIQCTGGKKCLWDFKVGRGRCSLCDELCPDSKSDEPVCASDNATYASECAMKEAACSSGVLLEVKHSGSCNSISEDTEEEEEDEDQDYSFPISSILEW

Compound	composite z-score (Albumin (Bos taurus))	composite Z-score [1]	composite z-score [2]	composite z-score [3]	composite z-score [4]	composite z-score [5]	composite z-score [6]	composite z-score (Sam68 (KHDRBS1))	composite z-score [7]	composite z-score [8]	composite z-score [9]	composite z-score [10]	composite z-score [11]	composite z-score [12]	composite z-score [13]	composite z-score [14]	z-score [15]	composite z-score (Lefty1)	composite z-score [16]	z-score [17]
C=CC[C@@]12N=C(c3ccc(OCCCO)cc3)O[C@@H]1c1ccccc1N(CCC)C2=O	0.727	0.414 (inactive)	0.0968	-0.0617	0.326	2.73	-0.227	1.29	1.24	1.06	2.58	1.22	0.359	0.512	1.52	1.72	2.58	1.31	0.777	-2.23 (inactive)
Cc1ccc(F)cc1S(=O)(=O)N[C@H]1CCN(Cc2ccc(OC(C)C)cc2)C1	-0.052	-0.058 (inactive)	-0.0244	-0.19	0.231	1.89	0.659	0.65	0.544	-0.201	0.6	-0.296	-0.198	-0.71	0.855	0.157	1.3	1.1	-0.6	-0.557 (inactive)
C=CCOC(=O)[C@H]1[C@@H]2C(=O)O[C@@H](c3ccccc3)[C@@H](c3ccccc3)N2[C@@H](c2ccc(OCCOC(=O)[C@@H]3C[C@@H]4C(=O)N[C@@H](CCCCNC(C)=O)C(=O)N4[C@@H]3c3cccc(OCCO)c3)cc2)[C@]12C(=O)Nc1ccccc12	-0.623	1.36 (inactive)	0.116	-0.0704	0.501	2.07	0.352	1.29	0.751	1.2	2.81	1.19	0.838	0.276	1.25	1.53	-0.0996	0.581	-0.185	-0.878 (inactive)
COc1ccc([Si](C)(C)[C@@H]2[C@@H](CC(=O)N(CCO)Cc3ccccc3)O[C@]3(C(=O)N(Cc4ccc(N5C(=O)c6cccc7cccc5c67)cc4)c4ccccc43)[C@H]2C)cc1	-0.806	0.267 (inactive)	0.0496	-0.126	0.283	1.12	0.284	0.956	0.307	1.12	2.39	0.65	0.369	0.674	0.552	0.943	-0.216	0.449	0.934	-0.389 (inactive)
COc1ccc([Si](C)(C)[C@@H]2[C@@H](CC(=O)N3Cc4ccccc4C[C@H]3CO)O[C@]3(C(=O)N(Cc4ccc(N5CCOC5=O)cc4)c4ccccc43)[C@H]2C)cc1	-0.289	1.54 (inactive)	0.0803	-0.128	0.624	1.12	0.313	1.27	1.26	1.16	1.74	0.986	0.239	0.55	1.32	1.49	0.138	1.53	0.914	-0.912 (inactive)
COc1ccc(C(O)C2C=CC3C(=O)N(c4ccccc4)C(=O)C3N2Nc2ccc([N+](=O)[O-])cc2)c2ccccc12 (stereo not given)	0.941	0.372 (inactive)	0.155	0.0702	0.575	2.5	1.44	1.3	0.308	1.22	0.57	1.25	0.846	1	0.91	0.54	-1.56	0.0679	1.21	1.19 (inactive)
CC(C)C(O)C1C=CC2C(=O)NC(=O)C2N1Nc1ccccn1 (stereo not given)	0.701	0.316 (inactive)	-0.0044	-0.0464	0.722	1.59	0.331	0.472	-0.369	0.561	1.25	0.218	-0.0716	0.285	0.712	0.0205	0.44	0.129	0.169	-0.362 (inactive)
COC(=O)C(CC#Cc1ccc2c(c1)[C@]1(C(=O)N2)[C@H](C(=O)N2CCc3cc(OC)c(OC)cc3C2)[C@H]2C(=O)O[C@H](c3ccccc3)[C@H](c3ccccc3)N2[C@@H]1c1ccccc1OCCO)C(=O)OC	0.27	0.112 (inactive)	0.0793	-0.135	0.59	2.3	-0.461	1.3	0.463	1.14	1.21	1.19	0.536	0.613	1.4	1.39	-1.64	1.55	1.17	-0.134 (inactive)
C[N+](C)(C)CCCC[C@@H]1NC(=O)[C@H]2C[C@@H](C(=O)NCCCCCNC(=O)CS)[C@@H](c3cccc(OCCO)c3)N2C1=O	0.479	0.518 (inactive)	-0.0881	-0.115	0.69	1.63	0.985	0.165	0.245	0.896	1.38	0.518	0.247	0.821	0.78	0.549	0.299	-0.383	0.343	-1.09 (inactive)
COc1cc(OC)c(C(O)C2C=CC3C(=O)N(c4ccccc4)C(=O)C3N2Nc2ccc(C(C)C)cc2)cc1Br (stereo not given)	0.971	-0.382 (inactive)	0.274	0.236	0.426	2.76	0.231	1.28	0.1	1.07	-0.0881	1.21	0.441	0.885	0.806	0.0421	0.568	-0.112	1.2	-1.71 (inactive)
COCCOC(=O)N1C(=O)[C@@]2(c3cc(C#CCCO)ccc31)[C@H](c1ccc(OCCO)cc1)N1[C@H](c3ccccc3)[C@H](c3ccccc3)OC(=O)[C@H]1[C@@H]2C(=O)N1CCCCCCC1	-0.226	2.1 (inactive)	1.26	0.675	0.67	2.7	1.95	1.33	1.43	1.13	0.939	1.2	0.644	0.726	1.46	1.68	-0.901	1.33	1.32	-0.247 (inactive)
